# Measurements as given in ChEMBL document CHEMBL4513216, “Probing the Open Global Health Chemical Diversity Library for Multistage-Active Starting Points for Next-Generation Antimalarials” (ACS Infect Dis, 2020).
# Hit rate of the full screen: of about 69,000 compounds, about 8,600 (12%) showed an effect of 50% or more. The full list was thinned out, with strong results kept by preference.
# Test system: Plasmodium berghei
# Experiment: Screen against P. berghei liver stage (PbLuc), transformed with Luciferase, at 10uM
# Type: functional, HepG2
# Settings: tested at 10 uM
row,Compound,INHIBITION [%]
1,CCCc1cc(=O)[nH]c(-c2cccc(CN3CCCCCC3)c2)n1,43.9
2,CC(C)CN1Cc2c(C(=O)N(C)C)ncn2-c2ccccc2S1(=O)=O,5.69
3,Cc1nnc(NC(=O)NCc2ccnc(N(C)C)c2)s1,-39.7
4,CCNc1ncc(C(=O)N[C@H](C(N)=O)c2ccccc2)cn1,17.1
5,c1ccc(Cc2nc(CNC3CCC4(CCNCC4)CC3)no2)cc1,53.7
6,COc1c(C2CCCN2C(=O)c2cscn2)c(C)nn1C (stereo unspecified),38.8
7,CC1(C)CC(C(=O)N2CCC3(CCC(=O)N(C4CC4)C3)CC2)CCO1 (stereo unspecified),53.3
8,CCC(C(=O)N(C)Cc1cc(C2CC2)[nH]n1)n1cccn1 (stereo unspecified),-33.5
9,Cc1c(NCc2cccnc2)cccc1C(=O)N1CCC(N(C)C)C1 (stereo unspecified),24.4
10,O=c1[nH]nc2nc(N3CCCC3)ccn12,19.8
11,O=C(CN1CCCCC1=O)N1CCC2(CC1)[C@H](O)C[C@@H]2O,44
12,Cc1ccc(C(=O)N2CCC3(CCCN(c4ncc(F)cn4)C3)C2)cn1 (stereo unspecified),36.7
13,O=C(N1CCCC1)N1CCC[C@]2(C[C@@H](OCc3ccncc3)CO2)C1,53.9
14,Cc1cccc(C)c1OCC(=O)NC(C)c1nnc2n1CCC2 (stereo unspecified),-29.2
15,CC(C)c1noc(CCC(=O)Nc2cc(F)ccc2F)n1,34
16,CC(CN1CCOCC1)NC(=O)c1cc(Cl)c2c(c1)OCO2 (stereo unspecified),29.8
17,Cc1ccc(C(=O)N2CCC3(CCN(c4ccsc4)C3=O)C2)cn1 (stereo unspecified),-14.3
18,Nc1nccc(N2CCC(Cc3ccccc3Cl)(C(=O)O)CC2)n1,23.5
19,O=C(NC1CCCC1)c1ccc(COCC(F)(F)F)o1,31.6
20,Cc1csc(CN2CC[C@H]3C[C@@H](c4nc(C)no4)O[C@@H]3C2)n1,-11.6
21,CC(C)N1CC(c2ccnc(Nc3nccs3)n2)C1,29.49
22,O=C(NCCC1COc2ccccc2O1)c1ccc(-c2cn[nH]c2)nc1 (stereo unspecified),48.9
23,CN(CCC(O)c1ccccc1)Cc1ccccc1C#N (stereo unspecified),41.1
24,Cc1ccsc1CN1CC[C@H]2O[C@H](C(=O)N3CCCO3)CC[C@H]21,-18.4
25,N#CC1(NC(=O)COc2cc(Cl)cc(Cl)c2)CCSC1 (stereo unspecified),38.5
26,Cc1ncoc1C(=O)N1CCOC(CCCC(C)C)C1 (stereo unspecified),-7.81

row,Compound,INHIBITION [%]
1,COCCNC(=O)[C@H]1CN(c2nnc(C)s2)C[C@H]2OCC[C@@H]12,52.9
2,COCCCN(Cc1ccccn1)Cc1ccnn1C1CCCCO1 (stereo unspecified),34.1
3,CC1CCC(O)(CSc2nnnn2C2CC2)CC1 (stereo unspecified),-44.2
4,COc1ccc(C(C)N2CCC(C(=O)N(C)C)CC2)cc1Cl (stereo unspecified),24.8
5,O=C1NCC2(CCCN(Cc3ccccc3OCCO)C2)O1 (stereo unspecified),44.3
6,CC(=O)N(Cc1ncc(C)o1)C1CCN(CCn2cccn2)C1 (stereo unspecified),40.8
7,FC(F)Oc1ccc(CN2CCOC3(CCOCC3)C2)cc1Cl,38
8,CCC[C@H]1CN(Cc2nccn2C)C[C@@H]1NC(=O)C1(COC)CCC1,31.2
9,Cc1cnn(CC(C)Nc2cnc3ccccc3n2)c1 (stereo unspecified),-26.8
10,CNc1ccc(C(=O)N(C)Cc2ccc3ccccc3n2)cn1,69.7
11,CNc1nc(C)c(C(=O)NCC(C)(C)N2CCCCC2)s1,-34.6
12,Cc1cnc(C)c(N2CCN(CC3CCCO3)CC2)n1 (stereo unspecified),4.93
13,CC(=O)N1CCCN(CCCSCc2ccccc2)CC1,15.7
14,NC(=O)C1(CNC(=O)CCc2ccc(Cl)s2)CCOCC1,13.8
15,CC(C)N1CCCC(CNC(=O)c2ccnc(-n3ccnc3)c2)C1 (stereo unspecified),-33
16,CCc1nc(Cn2nc(COC)oc2=O)cs1,49.9
17,O=C(c1ccccc1F)N(CCCO)S(=O)(=O)c1cccs1,37.7
18,O=C(c1cnc2n1CCCC2)N1CCCC1,66.1
19,Cc1nc(CNC(=O)N2CCN(c3ccc(Cl)cn3)CC2)no1,49.1
20,Cn1c2c(c(=O)c3ccccc31)CCC(C)(C)O2,-27.3
21,COCc1cc(CNC(=O)c2cc(NC(C)=O)ccc2Cl)n[nH]1,40.6
22,O=C(CCO)N1CC2(CCN(c3ccccc3)C2)C1,61.9
23,CS(=O)(=O)N[C@@H]1CCN(Cc2nccs2)[C@H]1Cc1ccncc1,30.5
24,CN(C)[C@@H]1CCN(c2ncc(F)cn2)[C@H]1Cc1ccncc1,-42.9
25,CSCCC(NC(=O)C1CC1)C(=O)N(C)Cc1ccsc1 (stereo unspecified),42.6
